Screening results as filed in PubChem.
An excerpt weighted towards active compounds, which were near 2.8% of everything screened.
MITF act – activators of MITF-driven TRPM1 promoter activity in SK-MEL-5 cells; AID 588334; SK-MEL-5 TRPM1-promoter luciferase, 24 h; % of positive control, neutral wells = 0; 0.75% of 300,000 active; activation, % at 12.5 µM;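 active = mean activation of at least 80% with every replicate also reaching 80%; inconclusive = mean reaches 80% but some replicate falls short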
Wnt bcat act – Wnt/beta-catenin pathway activation | Wnt/beta-catenin reporter cell assay, activator, plate reader | activation, % at 9.35 µM | 1.2% of 300,000 active; in the data active = activation above about 30%, passing the limit was not always enough; inconclusive = no clear call, values can overlap the other calls
GAA850 FXN act – increases GAA850 frataxin promoter reporter activity | HEK293 lucGAA850 FXN promoter luciferase reporter, 24 h; percent of 10 µM SAHA response | AID 540364 | activation, % at 6 µM | 0.56% of 360,000 active;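 active = activation above the average of all compounds screened plus 3 SD, cutoff fixed separately per campaign, cut at about 7.5% in these data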
esBAF inh – SWI/SNF esBAF complex inhibition. mouse ES cells, Bmi1-luciferase knock-in reporter, 24 h; 100% = twice the neutral-well signal. reporter increase, % at 12.5 µM. AID 602393. 2% of 350,000 active; in the data active = activation above about 40%; inconclusive = no clear call, values can overlap the other calls;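 also: a rise in the Bmi1 reporter signal indicates esBAF inhibition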
GAA30 counter – GAA30 FXN promoter activation counter-screen. shares compounds with GAA850 FXN act. HEK293 lucGAA30 FXN promoter luciferase, 24 h; DMSO = 0%, 5 µM ipriflavone = 100%. activation, % at 6 µM. 66% of 1,900 active. AID 588350;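 active = mean activation above the mean of solvent-only control wells plus 3 SD, cut at about 22% in these data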;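 also: counterscreen of GAA850 promoter hits where activity marks nonselective or luminescence artifacts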
GAA850 confirm – confirmation of GAA850 frataxin (FXN) promoter activators | shares compounds with GAA850 FXN act | HEK293 lucGAA850 FXN promoter luciferase reporter, 24 h; 100% = activation by SAHA | activation, % at 6 µM | 86% of 1,900 active | AID 588351;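 active = mean activation above a set limit taken from the primary screen, cut at about 8% in these data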
Large screens that a line does not name were inactive (follow-up assays come after a bar, where shown).

COc1ccc(-c2ccc3c(c2)O[C@H](CN(C)CC2CCOCC2)[C@H](C)CN([C@H](C)CO)S3(=O)=O)cc1	none (no result: MITF act, Wnt bcat act, GAA850 FXN act)
Cn1c2ccccc2c(=O)c2ccc(NCc3ccc4c(c3)OCO4)cc21	GAA850 FXN act 11.2, esBAF inh 44.3 | GAA30 counter 71.4 | GAA850 confirm 26.9
C/C(=N\NC(=O)c1sccc1C)c1cccnc1	esBAF inh inconclusive
CO[C@H]1CN(C)C(=O)c2cc(NC(C)=O)ccc2OC[C@H](C)N(CCc2ccccc2)C[C@H]1C	none (no result: MITF act, Wnt bcat act, GAA850 FXN act)
Cc1ccc(S(=O)(=O)N(C)C[C@@H]2Oc3c(cccc3N(C)C)C(=O)N([C@@H](C)CO)C[C@H]2C)cc1	none (no result: MITF act, Wnt bcat act, GAA850 FXN act)
COc1ccc(-c2cnnc(N/N=C/c3ccc(O)cc3)n2)cc1	GAA850 FXN act 7.6 (no result: esBAF inh) | GAA30 counter 67.6 | GAA850 confirm 36.0
O=C(N/N=C/c1ccc(OC2CSC2)cc1)c1ccccc1	GAA850 FXN act 8.1, esBAF inh 67 (no result: Wnt bcat act) | GAA30 counter 84 | GAA850 confirm 47
CCN(CC)C(=O)c1sc2nc(-c3ccc(OC)cc3)cn2c1C	GAA850 FXN act 9.8 (no result: MITF act, Wnt bcat act) | GAA30 counter 125 | GAA850 confirm 41
COCCn1c(C)cc(C(=O)COC(=O)c2ccc3ncsc3c2)c1C	GAA850 FXN act 7.8 | GAA30 counter 93.3 | GAA850 confirm 32.2
COc1cc(OC)c2c(=O)cc(-c3cccnc3)oc2c1	none
CCCN1[C@@H]2c3ccc(C4=CCCC4)c(=O)n3C[C@@H]2[C@@H](CO)[C@@H]1C(=O)NC1Cc2ccccc2C1	none (no result: MITF act, Wnt bcat act, GAA850 FXN act)
Cc1sc2nc3c4ccccc4c(NCc4ccco4)nn3c(=O)c2c1C	MITF act 85, GAA850 FXN act 10 (no result: Wnt bcat act, esBAF inh) | GAA30 counter 105 | GAA850 confirm 30
COc1ccc(S(=O)(=O)Nc2cccc3c2O[C@@H](CN(C)Cc2ccc(Cl)c(Cl)c2)[C@@H](C)CN([C@@H](C)CO)C3=O)cc1	none (no result: MITF act, Wnt bcat act, GAA850 FXN act)
C[C@H](CO)N1C[C@H](C)[C@H](CN(C)C(=O)Nc2ccc(C(F)(F)F)cc2)OCCCC[C@H](C)Oc2ccc(NC(=O)CCC(F)(F)F)cc2C1=O	none (no result: MITF act, Wnt bcat act, GAA850 FXN act)
O=C(N/N=C/C=C\c1ccco1)c1ccccn1	GAA850 FXN act 7.7 (no result: esBAF inh) | GAA30 counter 63.0 | GAA850 confirm 37.8
Clc1ccc(-c2csc(Nc3ccccc3)[n+]2Cc2ccco2)c(Cl)c1	MITF act 88.7, Wnt bcat act 42.8, GAA850 FXN act 7.9 (no result: esBAF inh) | GAA30 counter 82.6 | GAA850 confirm 36.5
CCC(=O)N1C[C@@H](C)[C@@H](OC)CN(C)C(=O)c2ccc(NC(=O)C3CCOCC3)cc2OC[C@H]1C	none (no result: MITF act, Wnt bcat act, GAA850 FXN act)
COCCN1CCN(c2c(C)c(C)nc3cc(-c4cccc(OC)c4)nn23)CC1	GAA850 FXN act 10, esBAF inh 52 | GAA30 counter 72 | GAA850 confirm 20
C[C@@H]1CCCCO[C@@H](CN(C)C(=O)C2CCCCC2)[C@@H](C)CN([C@H](C)CO)C(=O)c2cc(NC(=O)Nc3ccc(C(F)(F)F)cc3)ccc2O1	none (no result: MITF act, Wnt bcat act, GAA850 FXN act)
CCN1C(=O)/C(=C/c2cc(C)n(C)c2C)SC1=Nc1ccc(OC)cc1	GAA850 FXN act 9.9 (no result: Wnt bcat act) | GAA30 counter inactive | GAA850 confirm 14.4
Fc1ccccc1N=C1NN=C(c2ccccc2)CS1	GAA850 FXN act 8.0, esBAF inh 52.9 | GAA30 counter 123.7 | GAA850 confirm 40.5
Cc1ccc(-n2nc3ccc(NC(=O)C(C)C)cc3n2)cc1	MITF act 111.1, GAA850 FXN act 7.9, esBAF inh 100.2 | GAA30 counter 106.1 | GAA850 confirm 37.5
Cc1ccc(NC(=S)N/N=C/c2c(C)[nH]c3ccccc23)cc1	GAA850 FXN act 7.9 | GAA30 counter 31 | GAA850 confirm 21
O=C1CCN(CCc2ccccc2)CCN1[C@H](CSc1ccc(Br)cc1)c1ccccc1	none
COc1ccc(OCc2cc(C(=O)N3CCSCC3)no2)c(Cl)c1	MITF act inconclusive (no result: esBAF inh)
Oc1ccc(/C=N/N2CCCCC2)cc1O	GAA850 FXN act 12 | GAA30 counter 55 | GAA850 confirm 28
CC(C)(C)C(=O)O/N=C(\N)c1ccc(-c2csnn2)cc1	MITF act 106.4, Wnt bcat act 53.2, esBAF inh 84.2
O=C(CCNC(=O)c1ccc(Cl)cc1)Nc1ccc(F)cc1F	none (no result: esBAF inh)
C[C@H]1CN([C@@H](C)CO)C(=O)Cc2cc(NS(=O)(=O)c3ccccc3)ccc2O[C@@H]1CN(C)C(=O)Nc1ccc(F)cc1	none (no result: MITF act, Wnt bcat act, GAA850 FXN act)
Cc1ccc(/C(C#N)=C\c2ccc(N3CCOCC3)o2)cc1	GAA850 FXN act 22.5 | GAA30 counter 120.3 | GAA850 confirm 53.3
Cc1noc(C)c1NC(=O)N(C)C[C@@H]1Oc2ccc(NC(=O)CCC(F)(F)F)cc2CC(=O)N([C@@H](C)CO)C[C@H]1C	none (no result: MITF act, Wnt bcat act, GAA850 FXN act)
Cc1ccccc1CS(=O)(=O)c1nnc([C@H](Cc2ccccc2)NC(=O)OC(C)(C)C)o1	GAA850 FXN act 12 | GAA30 counter inactive | GAA850 confirm inactive
NC(=O)C1CCN(c2nc(-c3ccc(Br)cc3)cs2)CC1	none (no result: esBAF inh)
CCN(CC)c1ccc(NC(=O)c2c(OC)cccc2OC)c(C)c1	none (no result: MITF act)
CC1CN(c2ccc(Oc3ccccc3)cc2)c2nc3c(c(=O)n(CC(N)=O)c(=O)n3C)n2C1 (configuration not stated)	GAA850 FXN act 18.0 | GAA30 counter inactive | GAA850 confirm inactive
COc1cc2c(cc1OC)-c1cc(Nc3ccccc3Br)nc(=O)n1CC2	GAA850 FXN act 9.2 | GAA30 counter inactive | GAA850 confirm 15.6
CCCC[n+]1c(-c2ccc(Cl)cc2Cl)csc1Nc1ccccc1	none (no result: Wnt bcat act)
O=C(CN1CCN(Cc2ccccc2F)C1=O)NCc1cccnc1	GAA850 FXN act 12.9 | GAA30 counter inactive | GAA850 confirm inactive
COc1ccc(-c2cn3cc(Cl)ccc3n2)cc1OC	esBAF inh 69.1
COc1cc(CNc2ccc3[nH]c(=O)[nH]c3c2)ccc1OCc1cccc(C)c1	none
CC(=O)Nc1ccc(N(CC(O)Cn2c3ccccc3c3ccccc32)S(=O)(=O)c2ccc(C)cc2)cc1 (configuration not stated)	GAA850 FXN act 16.4 (no result: esBAF inh) | GAA30 counter inactive | GAA850 confirm 12.4
C[C@@H]1CN([C@H](C)CO)C(=O)c2cc(NS(C)(=O)=O)ccc2O[C@@H](C)CCCCO[C@@H]1CN(C)S(=O)(=O)c1cn(C)cn1	none (no result: MITF act, Wnt bcat act, GAA850 FXN act)
Cc1cccc(NC(=O)C[C@H]2CC[C@H]3[C@@H](COc4ccc(NC(=O)NC(C)C)cc4C(=O)N3C)O2)c1	none (no result: MITF act, Wnt bcat act, GAA850 FXN act)
C[C@H](CO)N1C[C@H](C)[C@@H](CN(C)Cc2ccc(-c3ccccc3)cc2)Oc2c(cccc2N(C)C)C1=O	none (no result: MITF act, Wnt bcat act, GAA850 FXN act)
CCOC(=O)c1sc(-c2ccc(OC)cc2)cc1N	MITF act 99.0, GAA850 FXN act 9.7, esBAF inh 76.2 (no result: Wnt bcat act) | GAA30 counter 108.5 | GAA850 confirm 30.0
C[C@H](CO)N1C[C@H](C)[C@H](CN(C)CC2CCCCC2)Oc2ccc(NC(=O)Nc3cccc4ccccc34)cc2C1=O	none (no result: MITF act, Wnt bcat act, GAA850 FXN act)
O=C(CSc1ccc2ccccc2c1)NCCc1ccc(O)c(O)c1	GAA850 FXN act 13 | GAA30 counter 43 | GAA850 confirm 13
CSC(=S)NN=C(C)c1cccc(C)n1	GAA850 FXN act 16.4 (no result: MITF act, esBAF inh) | GAA30 counter inactive | GAA850 confirm inactive
